TLR9-MyD88 inh: inhibitors of TLR9-MyD88 association in cells, primary screen, cell-based, CHO, BLA complementation, fluorescence. Toll-like receptor 9 (Homo sapiens) + Myeloid differentiation primary response protein …. CCF4 FRET ratio. 340,000 compounds, 0.21% hits. inhibition, % at 4.98 µM;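 active = inhibition above the mean over all tested compounds plus 3 SD, cut at about 21% in these data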;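 note: 0% = DMSO only wells and 100% = clavulanate BLA inhibitor control wells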
TMEM16A act: TMEM16A chloride channel activators or potentiators, primary screen, cell-based, HTS. HEK293 TMEM16A/YFP-H148Q/I152L, iodide quench fluorescence; hits give low values. AID 623877, 2012. B-score at 10 µM. 340,000 compounds, 0.3% hits;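 active = fluorescence-ratio B-score plate-corrected deviation score at least 3 library SD below zero, with starting fluorescence score within 5 deviations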;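 note: channel opened by trigger with iodide after compound preincubation; score built on the fluorescence ratio of max minus min over baseline; more negative score means more quench and so TMEM16A activation or potentiation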
GRK2 aptamer HTS: compounds blocking aptamer binding on GRK2 – biochemical, human GRK2, bead flow cytometry, HTS, primary screen; Beta-adrenergic receptor kinase 1 (Homo sapiens), P25098; FAM-aptamer displacement from GRK2; inhibition of aptamer binding, % at 10 µM; 330,000 compounds, 0.59% hits;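 active = inhibition of aptamer binding above 40%, roughly 3 SD of noise, on plates passing a quality check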;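 note: median bead fluorescence of bound FAM aptamer so fluorescent compounds give negative values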
Target sequence (P25098 whole entry, looked up): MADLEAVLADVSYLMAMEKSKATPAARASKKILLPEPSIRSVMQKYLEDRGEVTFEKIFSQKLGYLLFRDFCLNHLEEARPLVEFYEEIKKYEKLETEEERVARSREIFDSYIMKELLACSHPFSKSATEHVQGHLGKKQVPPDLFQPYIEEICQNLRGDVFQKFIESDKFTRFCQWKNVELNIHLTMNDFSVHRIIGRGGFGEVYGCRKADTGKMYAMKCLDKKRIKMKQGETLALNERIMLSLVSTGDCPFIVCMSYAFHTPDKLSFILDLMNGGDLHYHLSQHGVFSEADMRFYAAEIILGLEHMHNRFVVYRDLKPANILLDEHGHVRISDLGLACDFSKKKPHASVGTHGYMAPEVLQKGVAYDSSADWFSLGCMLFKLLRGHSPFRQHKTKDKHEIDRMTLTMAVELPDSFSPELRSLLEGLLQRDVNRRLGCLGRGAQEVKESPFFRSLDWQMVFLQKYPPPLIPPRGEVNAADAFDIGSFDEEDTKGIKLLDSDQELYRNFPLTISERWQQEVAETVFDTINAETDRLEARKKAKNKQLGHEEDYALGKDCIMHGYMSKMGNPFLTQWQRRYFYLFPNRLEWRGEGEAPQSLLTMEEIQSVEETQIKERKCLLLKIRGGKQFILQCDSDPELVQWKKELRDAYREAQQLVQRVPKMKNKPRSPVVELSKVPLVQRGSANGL
NOD2-RIPK2 inh: NOD2-RIPK2 binding disruptors in cells, primary screen, fluorescence, CHO cells, BLA complementation. inhibition, % at 4.98 µM. AID 624267, 2012. Receptor-interacting serine/threonine-protein kinase 2 (Homo sapiens), O43353. CCF4 ratio. 360,000 compounds, 0.38% hits; in the data active = inhibition above about 21%;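 note: 0% = vehicle only and 100% = reference blocker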
ANO1 block: TMEM16A chloride channel inhibitors, primary screen, cell-based, HTS; Anoctamin-1 (Mus musculus), Q8BHY3; HEK293 TMEM16A/YFP iodide influx fluorescence, ionomycin; normalized B-score (activity score, 25-100; higher = stronger inhibition) at 10 µM; 310,000 compounds, 1.2% hits; AID 588511, 2011;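 active = ratio plate-corrected score three or more library SD toward inhibition, starting fluorescence score within five deviations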;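 note: score derived from kinetic fluorescence span divided by baseline fluorescence per well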
TLR4-MyD88 BLA: inhibitors of TLR4-MyD88 association in cells, primary screen, cell-based, HeLa CL3-4, BLA complementation, FRET ratio. Toll-like receptor 4 (Homo sapiens) + Myeloid differentiation primary response protein …. HeLa CL3-4 TLR4/MyD88 BLA complementation. inhibition, % at 8.4 µM. 200,000 compounds, 0.18% hits. AID 861, 2007; in the data active = inhibition above about 25%;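 note: 0% = vehicle and 100% = reference inhibitor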
GRK2 inh confirm: GRK2 aptamer-displacing inhibitors, retest, confirmation, biochemical, cherry pick 1, bead flow cytometry. 2,000 compounds, 4% hits. shares compounds with GRK2 aptamer HTS. bead-bound GRK2, FAM-aptamer displacement. aptamer displacement, % at 10 µM;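 active = aptamer displacement above 40%, near three times the noise of non-fluorescent compounds, on plates passing quality checks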;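 note: negative values mostly reflect intrinsic compound fluorescence rather than true enhancement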
Aptamer quench: fluorescent aptamer quenching in GRK2 counter-screen dose response; shares compounds with GRK2 aptamer HTS; Fluorescent RNA aptamer beads, flow cytometry; hits give high values; fluorescence change (kMESF span), kMESF (test concentration not listed); 110 tested, under 10 active; AID 504521;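 active = compounds whose bead fluorescence drops by more than 37 kMESF across the dose range, marking them as dye quenchers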
FAM quench CP1: aptamer fluorescence quenching in GRK2 counter-screen; fluorescence response (% of DMSO), % at 10 µM; shares compounds with GRK2 aptamer HTS; Carboxyfluorescein RNA aptamer on beads, flow cytometry quenching; hits give low values; 2,000 tested, under 10 active;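 active = compounds that quench the bead-bound fluorescent RNA probe, cutting fluorescence to under half of the solvent control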;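 note: counterscreen run without GRK2 so only probe quenching by compound is measured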
* hit, by the source's call. Only some compounds are listed: those with a hit (about 2.2% of all), similar ones and a draw of the others.

Screening O=C(O)c1c2c(nc3ccc(S(=O)(=O)N4CCC(C(=O)N5CCCCC5)CC4)cc13)CCCC2 returned TLR9-MyD88 inh 2, TMEM16A act inactive, GRK2 aptamer HTS 84*, NOD2-RIPK2 inh -3, ANO1 block inactive, TLR4-MyD88 BLA 4, GRK2 inh confirm -1 and FAM quench CP1 98.
Screening CCCCCC(=O)Nc1cccc(C2=NOC3(C2)C[C@H](C(N)=O)N(C(=O)CCCCC)C3)c1 (stereo partly specified) returned TLR9-MyD88 inh -2, TMEM16A act inactive, GRK2 aptamer HTS 1, NOD2-RIPK2 inh -14 and ANO1 block inactive.
`Cc1ccnn1CCC(=O)N1CCCC(CCC(=O)NCc2ccccc2F)C1` (stereo unspecified) gave TLR9-MyD88 inh -5, TMEM16A act inactive, GRK2 aptamer HTS 3, NOD2-RIPK2 inh 2, ANO1 block inactive, TLR4-MyD88 BLA -6, GRK2 inh confirm 0 and FAM quench CP1 99.
Screening CCOC(=O)c1c(C)[nH]c(C(=O)C(C)Cl)c1C (stereo unspecified) returned TLR9-MyD88 inh -4, TMEM16A act inactive, GRK2 aptamer HTS 1, NOD2-RIPK2 inh -8, ANO1 block inactive and TLR4-MyD88 BLA 11.
For CC1(c2ccc3ccccc3c2)NC(=O)N(CC(=O)O)C1=O (stereo unspecified) the results were TLR9-MyD88 inh 2, TMEM16A act inactive, GRK2 aptamer HTS 47*, NOD2-RIPK2 inh -7, ANO1 block inactive, GRK2 inh confirm -3 and FAM quench CP1 99.
For CCOc1cc(C2C(C#N)=C(N)OC3=C2C(=O)CC(C)(C)C3)cc([N+](=O)[O-])c1O (stereo unspecified) the results were TLR9-MyD88 inh -5, TMEM16A act inactive, GRK2 aptamer HTS 1, NOD2-RIPK2 inh -6, ANO1 block inactive and TLR4-MyD88 BLA 3.
Screening CCNC(=S)/C(=C(/[O-])c1ccc([N+](=O)[O-])cc1)[n+]1ccccc1 returned TLR9-MyD88 inh -2, TMEM16A act inactive, GRK2 aptamer HTS 7, NOD2-RIPK2 inh -1 and ANO1 block inactive.
`CCCCN(C(=O)CSc1nncn1-c1ccccc1)c1c(N)n(Cc2ccccc2)c(=O)[nH]c1=O` gave TLR9-MyD88 inh 2, TMEM16A act inactive, GRK2 aptamer HTS 0, NOD2-RIPK2 inh -4, ANO1 block inactive and TLR4-MyD88 BLA 10.
CC(=O)Nc1sc(NC(=O)c2ccc(C)cc2)nc1-c1cccs1 was read as TLR9-MyD88 inh 2, TMEM16A act inactive, GRK2 aptamer HTS 0, NOD2-RIPK2 inh -7, ANO1 block inactive and TLR4-MyD88 BLA -9.
`Cc1cc(N2CCOCC2)ccc1/C=C1\NC(=O)N(CC(=O)Nc2ccccc2C)C1=O` gave TLR9-MyD88 inh -3, TMEM16A act inactive, GRK2 aptamer HTS 0, NOD2-RIPK2 inh -2, ANO1 block inactive, TLR4-MyD88 BLA 8, GRK2 inh confirm 2 and FAM quench CP1 100.
For O=C(c1cccc(C(F)(F)F)c1)N1CCC(O)(CS(=O)(=O)Cc2ccc(Cl)cc2)CC1 the results were TLR9-MyD88 inh 0, TMEM16A act inactive, GRK2 aptamer HTS 2, NOD2-RIPK2 inh -16, ANO1 block inactive and TLR4-MyD88 BLA 9.

Assay outcomes deposited in PubChem by several laboratories.
